Reference: PubChem BioAssay (EPA / NIEHS)
Activity calls are given as the source filed them. How the source made its calls: active means hit-call score of the fitted dose curve at least 0.9, where 1 is the maximum; inactive means score below 0.9.

How the values were obtained:
[1] = ATG_GLI_CIS: Attagene CIS-FACTORIAL HepG2 Assay for human Zinc Finger Protein GLI1 (AID 2282945); details: HepG2, Attagene cis-factorial reporter mRNA, GLI element; actives raise or lower the signal
Method in brief: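 Transiently transfected HepG2 cells report endogenous transcription factor activity via cis-element-driven reporter units. After 24 h compound exposure, reporter mRNA was measured by RT-PCR with capillary electrophoresis; bidirectional fitting against DMSO baseline.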

[2] = ATG_ISRE_CIS: Attagene CIS-FACTORIAL HepG2 Assay for human Interferon Regulatory Factor 1 (IRF1) binding to an Interferon-Stimulated Response Element (ISRE) (AID 2282948); details: HepG2 ISRE cis-reporter (Attagene), mRNA transcription readout; actives raise or lower the signal
Method in brief: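 Transiently transfected HepG2 cells carrying cis-element reporter units, dosed 24 hours. Reporter mRNA quantified by RT-PCR, fluorescent primer extension, HpaI digestion and capillary electrophoresis. Bidirectional fitting relative to DMSO.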

[3] = ATG_M_32_CIS: Attagene CIS-FACTORIAL HepG2 Assay for M32 Transcription Factor (Internal Marker) (AID 2282949); details: HepG2 Attagene cis-factorial M32 reporter, mRNA; actives raise or lower the signal;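 further: background control marker of the multiplexed CIS panel rather than a real target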
Method in brief: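 Following 24 h chemical exposure of HepG2 cells transiently expressing cis-promoter reporter constructs, reporter transcript levels were determined by RT-PCR with fluorescent labelling and capillary electrophoresis, then fitted bidirectionally against DMSO.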

[4] = ATG_M_06_CIS: Attagene CIS-FACTORIAL HepG2 Assay for M06 Transcription Factor (Internal Marker) (AID 2282950); details: HepG2 Attagene CIS-FACTORIAL M06 internal marker reporter; actives raise or lower the signal
Method in brief: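 Steps: transfect HepG2 with multiplexed cis-element reporter constructs; dose chemical 24 h; extract RNA with DNase treatment; reverse-transcribe, PCR-amplify, 6-FAM label, HpaI digest; separate fragments by capillary electrophoresis. Activity fitted both directions versus DMSO.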

[5] = molecular target: Hypoxia-inducible factor 1-alpha (Homo sapiens) (UniProt Q16665); experiment: ATG_HIF1a_CIS: Attagene CIS-FACTORIAL HepG2 Assay for human Hypoxia Inducible Factor 1 (HIF1A) (AID 2282951); details: HepG2 Attagene cis-factorial HIF1a reporter transcription; actives raise or lower the signal
Hypoxia-inducible factor 1-alpha (Homo sapiens), sequence (Q16665 whole entry, looked up): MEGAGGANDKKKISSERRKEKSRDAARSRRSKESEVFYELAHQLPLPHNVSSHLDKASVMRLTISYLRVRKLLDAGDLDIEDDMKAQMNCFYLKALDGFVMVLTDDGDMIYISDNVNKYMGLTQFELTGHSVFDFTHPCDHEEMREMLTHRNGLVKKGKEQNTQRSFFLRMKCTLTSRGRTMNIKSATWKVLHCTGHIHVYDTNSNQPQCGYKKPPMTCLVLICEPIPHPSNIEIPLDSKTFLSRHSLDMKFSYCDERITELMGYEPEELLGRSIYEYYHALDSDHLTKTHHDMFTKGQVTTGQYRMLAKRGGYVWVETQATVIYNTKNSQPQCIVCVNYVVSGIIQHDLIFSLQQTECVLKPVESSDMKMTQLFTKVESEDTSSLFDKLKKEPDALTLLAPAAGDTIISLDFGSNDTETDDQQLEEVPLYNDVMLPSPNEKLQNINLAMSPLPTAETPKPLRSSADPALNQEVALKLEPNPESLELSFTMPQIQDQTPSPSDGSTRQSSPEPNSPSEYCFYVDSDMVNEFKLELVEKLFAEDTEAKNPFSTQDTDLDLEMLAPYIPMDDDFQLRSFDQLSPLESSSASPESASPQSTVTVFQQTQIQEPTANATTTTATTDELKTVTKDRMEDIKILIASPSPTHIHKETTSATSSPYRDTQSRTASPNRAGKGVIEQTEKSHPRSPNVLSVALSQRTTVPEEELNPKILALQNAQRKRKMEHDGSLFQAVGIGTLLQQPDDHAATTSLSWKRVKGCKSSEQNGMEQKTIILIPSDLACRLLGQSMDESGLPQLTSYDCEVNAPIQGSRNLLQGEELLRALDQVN
Method in brief: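 After 24 h chemical exposure of reporter-transfected HepG2 cells, reporter cDNA was PCR-amplified, labelled by 6-FAM primer extension (2 min 95 C, 20 s 68 C, 10 min 72 C), HpaI-cut (2 h, 37 C) and analysed by CE.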

[6] = molecular target: Hepatocyte nuclear factor 6 (Homo sapiens) (UniProt Q9UBC0); experiment: ATG_HNF6_CIS: Attagene CIS-FACTORIAL HepG2 Assay for human Hepatocyte Nuclear Factor 6 (HNF6) (AID 2282952); details: HepG2 Attagene cis-factorial HNF6 reporter transcription; actives raise or lower the signal
Hepatocyte nuclear factor 6 (Homo sapiens), sequence (Q9UBC0 whole entry, looked up): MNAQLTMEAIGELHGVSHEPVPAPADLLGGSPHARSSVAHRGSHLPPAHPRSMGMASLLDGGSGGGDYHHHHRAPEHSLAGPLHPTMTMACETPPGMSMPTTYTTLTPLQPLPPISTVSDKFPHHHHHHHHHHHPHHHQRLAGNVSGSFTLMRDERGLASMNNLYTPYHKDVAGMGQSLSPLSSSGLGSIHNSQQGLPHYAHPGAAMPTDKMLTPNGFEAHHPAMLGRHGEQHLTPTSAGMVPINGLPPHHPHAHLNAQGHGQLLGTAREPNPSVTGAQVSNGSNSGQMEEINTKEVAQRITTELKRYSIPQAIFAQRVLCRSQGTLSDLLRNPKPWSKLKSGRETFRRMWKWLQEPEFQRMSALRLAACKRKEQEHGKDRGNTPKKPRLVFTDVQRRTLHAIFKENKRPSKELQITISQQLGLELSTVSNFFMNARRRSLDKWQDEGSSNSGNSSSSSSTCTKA
Method in brief: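 Cells are HepG2 carrying transiently transfected cis-promoter reporter units. Treatment lasts 24 h, after which reporter transcripts are reverse-transcribed, amplified, FAM-labelled and sized by capillary electrophoresis. DMSO serves as baseline.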

[7] = molecular target: Heat shock factor protein 1 (Homo sapiens) (UniProt Q00613); experiment: ATG_HSE_CIS: Attagene CIS-FACTORIAL HepG2 Assay for human Heat Shock Transcription Factor 1 (HSE) (AID 2282953); details: HepG2 HSE cis-reporter, Attagene RNA transcription; actives raise or lower the signal
Heat shock factor protein 1 (Homo sapiens), sequence (Q00613 whole entry, looked up, the tested form may be a part): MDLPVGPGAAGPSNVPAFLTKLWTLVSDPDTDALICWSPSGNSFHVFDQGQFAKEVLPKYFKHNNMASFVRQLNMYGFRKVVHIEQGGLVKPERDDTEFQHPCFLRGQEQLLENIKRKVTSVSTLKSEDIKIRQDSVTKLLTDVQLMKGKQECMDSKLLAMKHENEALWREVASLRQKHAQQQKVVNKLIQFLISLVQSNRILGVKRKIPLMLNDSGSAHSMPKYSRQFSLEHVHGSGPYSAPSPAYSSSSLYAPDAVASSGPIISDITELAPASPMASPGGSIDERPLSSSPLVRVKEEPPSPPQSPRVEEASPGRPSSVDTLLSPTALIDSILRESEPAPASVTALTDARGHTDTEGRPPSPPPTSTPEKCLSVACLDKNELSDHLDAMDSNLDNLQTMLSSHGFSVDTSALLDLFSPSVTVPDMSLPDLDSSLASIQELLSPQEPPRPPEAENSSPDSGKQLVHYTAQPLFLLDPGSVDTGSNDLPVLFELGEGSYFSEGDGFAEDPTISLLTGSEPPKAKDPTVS
Method in brief: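 Cells were transfected with cis-element-driven reporter constructs, dosed for 24 h, then total RNA was reverse-transcribed and reporter cDNA amplified, FAM-labelled and digested with HpaI. Fragments were resolved by capillary electrophoresis; gain or loss was fitted against DMSO.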

[8] = ATG_MRE_CIS: Attagene CIS-FACTORIAL HepG2 Assay for human Metal Responsive Element (MRE) (AID 2282954); details: HepG2 MRE cis-reporter transcription, Attagene multiplex; actives raise or lower the signal
Method in brief: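 Fluorescent reporter fragments separated by capillary electrophoresis give mRNA induction for the MRE unit after 24 h treatment of transfected HepG2 cells. Endogenous transcription-factor activity is read; DMSO serves as negative control and baseline.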

[9] = ATG_GRE_CIS: Attagene CIS-FACTORIAL HepG2 Assay for human Glucocorticoid Response Elements (GRE) (AID 2282947); details: HepG2 GRE cis-reporter, Attagene multiplex mRNA; actives raise or lower the signal
Method in brief: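 Endogenous transcription factor activity is read through cis-element reporter constructs transiently transfected into HepG2 cells. After 24 h treatment, labelled RT-PCR products are resolved by capillary electrophoresis; DMSO sets baseline for bidirectional curve fitting.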

Measured: AC50

C=C(C)[C@@H]1CC=C(C)CC1
not listed: [9]
inactive: all other assays above

CC(C)CCOCc1ccccc1
not listed: [6]
inactive: all other assays above

CC(C)OC(=O)c1ccccc1
not listed: [9]
inactive: all other assays above

OCCCc1ccccc1
not listed: [6]
inactive: all other assays above

O=C(O[C@@H]1Cc2c(O)cc(O)cc2O[C@@H]1c1cc(O)c(O)c(O)c1)c1cc(O)c(O)c(O)c1
active: [5] 26.8 µM
not listed: [9]
inactive: all other assays above

CC(=O)OC1CCCCC1C(C)(C)C (centres undefined)
not listed: [6]
inactive: all other assays above

CC=C(C)C=CC=C(C)C
not listed: [9]
inactive: all other assays above

CC1=CCC(C(C)C)C=C1 (centres undefined)
active: [8] 62.6 µM
not listed: [9]
inactive: all other assays above

CC(=O)CCC=C(C)C
not listed: [9]
inactive: all other assays above

CCOC(=O)CC(=O)c1ccccc1
not listed: [6]
inactive: all other assays above

CCCCNS(=O)(=O)c1ccc(C)cc1
not listed: [6]
inactive: all other assays above

C=C(C)C1CC=C(C)CC1 (centres undefined)
not listed: [9]
inactive: all other assays above

CC(C)(C)N
not listed: [9]
inactive: all other assays above

CC(C)c1cccc(C(C)C)c1N
not listed: [9]
inactive: all other assays above

Fc1ccc(Br)cc1
not listed: [6]
inactive: all other assays above

O=C(Oc1ccccc1)c1ccccc1C(=O)Oc1ccccc1
not listed: [6]
inactive: all other assays above

C=CC(=O)OCC(C)OCC(C)OCC(C)OC(=O)C=C (centres undefined)
active: [2] 86.1 µM | [8] 46.1 µM
not listed: [9]
inactive: all other assays above

NC(=O)Nc1ccccc1
not listed: [9]
inactive: all other assays above

COc1ccc(-c2coc3cc(O)cc(O)c3c2=O)cc1
active: [7] 174 µM | [8] 138 µM
not listed: [6] | [9]
inactive: all other assays above

Nc1ccc(O)c([N+](=O)[O-])c1
not listed: [6]
inactive: all other assays above
